Compound activity from PubChem.
HSF1 inh – HSF1 inhibition; NIH3T3-HGL HSE-luciferase, MG132-induced, luminescence 8 h; active compounds read low; activity change, negative = inhibition, % at 7.5 µM (by protocol); 0.77% of 300,000 active;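 active = more than half of replicate wells show activity change below -50%, luminescence cut by over half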;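 also: luciferase reports HSF-1 transcriptional activity via heat shock element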
HSP90 refold inh – blocks HSP90-mediated luciferase refolding in reticulocyte lysate. AID 1789. inhibition, % at 5.6 µM. 0.91% of 290,000 active. Rabbit reticulocyte lysate, luciferase refolding luminescence, 3 h;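 active = inhibition above the screen-wide mean plus 3 SD, computed separately per campaign, cut at about 16% in these data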;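 also: inhibitors lower the luminescence because luciferase stays unfolded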
HSF-1 act – increases HSF-1 driven luciferase reporter signal. NIH3T3-HGL HSF-1 luciferase reporter, MG132, 8 h; 100% = twice DMSO control signal. activation, % at 9 µM. 1.7% of 300,000 active. AID 504408;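 active = mean replicate activation of at least 50% with a set share of replicates each reaching 50%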
AHR act – activators of human aryl hydrocarbon receptor; AHR-responsive luciferase reporter cells, luminescence; activation, % at 5 µM; 2.5% of 320,000 active; AID 2796; in the data active = activation above about 47%
DAX1 inh – inhibits human nuclear receptor DAX1 | AID 504766 | P51843 | inhibition, % at 6.75 µM | HEK293 Gal4-DAX1 luciferase reporter, luminescence | 0.99% of 340,000 active;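 active = inhibition above the mean over all tested compounds plus 3 SD, cut at about 4.2% in these data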;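 also: inhibition shows as a rise in luminescence from relieved DAX1 repression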
GAA850 FXN act – frataxin GAA850 promoter activation; HEK293 lucGAA850 FXN promoter luciferase reporter, 24 h; percent of 10 µM SAHA response; activation, % at 6 µM; 0.56% of 360,000 active; AID 540364;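 active = activation above the average of all compounds screened plus 3 SD, cutoff fixed separately per campaign, cut at about 7.5% in these data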
AHR act cf – human AHR activation, confirmation; shares compounds with AHR act; human cells, AHR-responsive luciferase reporter, luminescence; activation, % at 9 µM; 87% of 2,300 active; in the data active = activation above about 49%;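 also: HepG2 hepatoma cells carrying a DRE-driven firefly luciferase reporter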
PXR act counter – PXR activation, counter-screen for AHR activators. 88% of 2,300 active. cell-based PXR reporter, luciferase luminescence. activation, % at 11.6 µM. shares compounds with AHR act; in the data active = activation above about 11%;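 also: human hepatoma DPX-2 cells expressing full-length human PXR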
Target sequence (O75469 whole entry, looked up): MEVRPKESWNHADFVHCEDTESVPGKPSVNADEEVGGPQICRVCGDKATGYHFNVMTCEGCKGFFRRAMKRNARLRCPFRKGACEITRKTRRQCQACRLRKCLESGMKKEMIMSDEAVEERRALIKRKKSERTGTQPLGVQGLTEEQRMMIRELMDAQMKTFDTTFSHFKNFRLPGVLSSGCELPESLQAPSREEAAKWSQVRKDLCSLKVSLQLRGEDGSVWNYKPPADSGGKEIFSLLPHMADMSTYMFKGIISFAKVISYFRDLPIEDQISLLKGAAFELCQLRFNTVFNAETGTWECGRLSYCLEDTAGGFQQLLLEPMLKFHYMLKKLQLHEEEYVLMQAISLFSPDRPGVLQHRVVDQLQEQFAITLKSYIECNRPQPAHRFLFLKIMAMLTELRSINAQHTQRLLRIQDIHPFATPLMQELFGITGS
Numbers stand for hits; i = inactive; ? = inconclusive; nt = no result given. This is a sample that favours compounds with a hit; in the whole collection about 5.9% have one here.

SMILES | HSF1 inh | HSP90 refold inh | HSF-1 act | AHR act | DAX1 inh | GAA850 FXN act | AHR act cf | PXR act counter
O=C(C=CC=Cc1ccccc1)c1ccc([N+](=O)[O-])cc1 | nt | nt | nt | nt | i | i | nt | nt
CCC(C)[C@H](NC(=O)[C@@H]1CSC2c3ccccc3C(=O)N21)C(=O)NCc1ccco1 (stereo not given in full) | i | i | i | i | i | i | nt | nt
CC1CCc2sc(C(=O)N=Nc3c(O)[nH]c4ccccc34)cc2C1 (stereo not given) | i | i | i | 84 | nt | nt | 103 | i
O=C(NC(=S)Nc1sc2c(c1C(=O)O)CCCC2)c1ccccc1 | i | i | i | 81 | i | i | 112 | 16
CC(/C=N/NC(=O)c1cc(-c2ccc(Cl)cc2)nc2ccccc12)=C\c1ccco1 | i | i | i | i | i | i | nt | nt
C#CCn1cc(/C=N/NC(=O)COc2cccc3cccnc23)c2ccccc21 | i | i | i | 103.4 | i | i | 62.6 | nt
CCC(NC(=O)CCc1c(C)c2cc3c4c(oc3cc2oc1=O)CCCC4)C(=O)O (stereo not given) | i | i | i | i | i | i | nt | nt
COc1cc(NC(=O)C/C(C)=N/NC(=O)C(=O)NCCO)c(OC)cc1Cl | i | i | i | 81 | i | i | i | 11
CCc1ccc(S(=O)(=O)N2CCCC(N3CCN(c4ccc(OC)cc4)CC3)C2)cc1 (stereo not given) | i | i | i | i | i | i | nt | nt
O=C1c2ccccc2CN1c1ccccc1 | i | i | i | i | i | i | nt | nt
Cc1cc(C(F)(F)F)n2nc(-c3sccc3-n3cccc3)cc2n1 | i | i | i | 103 | i | i | 113 | 44
COc1cc(/C(C)=N/N2CCOCC2)cc(OC)c1OC | i | i | i | i | i | i | nt | nt
Cc1csc(-c2cc(C(=O)NCc3ccc(F)cc3)n[nH]2)c1 | nt | nt | nt | nt | nt | i | nt | nt
CCCNC(=O)c1ccc(COc2ccc(CCC)cc2OC)o1 | -56 | i | i | 80 | i | i | 80 | 41
CC(=O)Nc1ccc2c(c1)C(=O)c1ccccc1C2=O | i | i | i | 152 | i | i | 121 | 35
CC(C)NC(=O)COc1ccc(S(=O)(=O)N2CCOCC2)cc1 | i | i | i | i | i | i | nt | nt
C=CCNC(=O)C1CCN(c2ccc(S(=O)(=O)N3CCOCC3)cc2[N+](=O)[O-])CC1 | i | i | i | i | i | i | nt | nt
CC(C)c1ccc(/C=N/n2cnnc2)cc1 | i | i | i | i | i | i | nt | nt
CCOc1ccc(-c2noc(-c3csc([C@@H]4C[C@H](O)[C@@H](CO)O4)n3)n2)cc1 | nt | nt | nt | nt | nt | i | nt | nt
CC(C)Cn1c(-c2cc(Br)ccc2F)nc2c1c(=O)[nH]c(=O)n2CC(C)C | i | i | i | i | i | i | nt | nt
COc1cccc(NC(=O)[C@H](CC(C)C)NC(=O)N2CCn3c2nc2ccccc23)c1 | i | i | i | i | i | i | nt | nt
COc1ccc(CC(=O)Nc2c(C(=O)N3CCN(c4ncccn4)CC3)oc3ccccc23)cc1 | i | i | i | i | i | i | nt | nt
CCn1c(C)csc1=NC(=O)c1ccccc1O | i | i | i | 93 | i | i | 95 | 15
O=C(Nc1ccc(F)cc1)c1oc2ccccc2c1NC(=O)C1CC1 | i | i | i | 127 | i | i | i | 33
Cc1nc(C)c(-c2csc(Nc3ccccn3)n2)s1 | i | i | i | 83 | i | i | i | 35
SMILES | HSF1 inh | HSP90 refold inh | HSF-1 act | AHR act | DAX1 inh | GAA850 FXN act | AHR act cf | PXR act counter
Cc1c(=O)n(OCc2ccccc2F)c2ccccc2[n+]1[O-] | i | i | i | 94 | i | i | 139 | 26
O=C(C1CCN(S(=O)(=O)N2CCC3(CC2)OCCO3)CC1)N1CCCCC1 | i | i | i | i | i | i | nt | nt
CO/N=C(\Cn1ncc(N2CCOCC2)c(Br)c1=O)c1ccc(Cl)cc1 | i | i | i | i | i | i | nt | nt
O=S(=O)(Nc1cc(Sc2cccc3cccnc23)c(O)c2ccccc12)c1ccc(F)cc1 | ? | i | ? | 85.0 | nt | nt | i | 132.1
Cc1noc(C(=O)Nc2ccc(C#N)cc2)c1Cl | i | i | i | nt | i | i | nt | nt
Cc1ccc(NC(=O)c2oc3ccccc3c2NC(=O)C2CC2)cc1 | i | i | i | 122 | i | i | 65 | 32
CC(O)CNC(=O)C1CCN(Cc2ccc(OCc3ccccc3)cc2)CC1 (stereo not given) | i | i | i | i | i | i | nt | nt
Cc1cc(Nc2ccc(Cl)cc2)nc(-c2ccccc2O)n1 | i | i | i | nt | i | i | nt | nt
COc1ccccc1C(=O)Nc1ccc2c(c1)CN(Cc1cnc(C)s1)CC2 | i | i | i | 113 | i | i | 56 | 13
O=C(Nc1ccc(Cl)cn1)c1cc2ccccc2o1 | i | i | ? | 110.3 | i | i | 71.8 | i
CNc1sc(C(=O)c2ccc(F)cc2)c(N)c1-c1nc2ccccc2s1 | i | i | i | i | i | i | nt | nt
Cn1cc(/C=C2\SC(=S)N(N3CCOCC3)C2=O)c2ccccc21 | i | i | i | 107 | i | i | i | i
O=C1c2ccccc2C(=O)N1CCC1=CCCCC1 | i | i | i | 103.2 | i | i | 120.8 | 17.0
O=C1N=c2ccc(Br)cc2=C1c1sc(=S)n(NS(=O)(=O)c2ccccc2)c1O | i | i | i | 83 | i | i | i | 23
CCn1c(=O)cc(OCC(=O)NC2CC2)c2ccccc21 | i | i | i | 97.2 | i | i | 83.7 | 24.8
Cc1cc(/C=C2\NC(=S)NC2=O)c(C)n1-c1cccnc1 | i | i | i | 100 | i | i | 59 | 33
O=c1c(/C=N/O)coc2ccc3ccccc3c12 | nt | i | nt | 84 | i | i | i | i
COc1ccccc1C(=O)Nc1ccncc1 | i | i | i | i | i | i | nt | nt
NC(=O)c1c(NC(=O)c2ccccc2)sc2c1CCC2 | i | i | i | 125 | 4.5 | i | 146 | 24
O=C(CSc1nnc(CNC(=O)c2ccccc2)o1)Nc1nccs1 | i | i | i | i | i | i | nt | nt
CCO[C@@H]1OC(C(=O)O)=C[C@H](C2CCCCC2)[C@H]1CCCO | i | i | i | i | i | i | nt | nt
CCOc1ccc(NC(=O)c2cc(Cl)nc3ccccc23)cc1 | i | i | i | 94.9 | 4.3 | i | 91.2 | 11.1
Clc1cccc(Nc2nc(-c3ccncc3)cs2)c1 | i | i | i | 98 | i | i | 96 | 11
O=C(Cn1cnc2ccccc2c1=O)NNC(=O)c1ccccc1 | i | i | i | i | nt | i | nt | nt
NC(=O)c1oc2ccccc2c1NC(=O)C1CCCCC1 | i | i | i | i | i | i | nt | nt
CCn1c2ccccc2c2cc(Nc3cc(C)nc4ncnn34)ccc21 | i | i | i | 132 | i | i | 89 | 90
Cc1occc1C(=O)Nc1sc2c(c1C(N)=O)CCCCC2 | i | i | i | 83 | i | i | 79 | 49
COc1ccc(C(=O)Nc2ccccc2-c2nnn(CC(=O)NCc3ccco3)n2)cc1 | i | i | i | 103 | i | i | i | 26
